tested on: Plasmodium falciparum; experiment: GSK_TCMDC: Inhibition of Plasmodium falciparum Dd2 in whole red blood cells, using parasite LDH activity as an index of growth. Test compounds present at 2uM; type: functional

Structure (SMILES)	Inhibition [%]
CCCc1cc(=O)oc2cc(OC)c(C(=O)CC(C)C)c(OC)c12	67
CC(C)NCc1cccc(-c2ccc(NC(=O)c3ccc(F)cc3)cc2)c1.O=C(O)C(F)(F)F	3
Cc1ccc(O)c(-c2cc(C(=O)Nc3ccc(S(=O)(=O)N4CCCCC4)cc3)[nH]n2)c1	98
O=C(Nc1ccc(Br)cc1)N1CCC(n2c(-c3ccccc3)nc3cccnc32)CC1	86
COc1cccc2c1CCN(CCN1CCC(CNC(=O)c3ccc(-c4ccc(C#N)cc4)cc3)CC1)C2	98
Cc1ccc(O)c(Nc2c3c(c(C#N)c4nc5ccccc5n24)CCC3)c1	2
CN1CCC(N(Cc2ccc(-c3ccc(C(F)(F)F)cc3)nc2)C(=O)Cn2c(CCc3cccc(F)c3F)cc(=O)c3ccccc32)CC1.O=C(O)C(O)C(O)C(=O)O	85
CO/C(=C\C=C\c1cc2cc(Cl)c(Cl)cc2[nH]1)C(=O)NCCCN1CCN(c2cccc(OC)c2)CC1	93
CC(=O)N1c2ccccc2C(C)=CC1(C)C	11
Cc1cnccc1/C=C/c1cccc(OCCCN2CCc3ccc(S(C)(=O)=O)cc3CC2)c1	72
O=C(NC1CCCCN(Cc2ccccc2O)C1)c1ccc(Cl)c(Cl)c1.O=C(O)C(F)(F)F (stereo not given)	96
COc1ccc2nccc([C@@H](O)CN3CCC(NC(=O)c4ccc(OC)c(N)c4)CC3)c2c1.CS(=O)(=O)O	0
COc1cc(C(C)C)nc2ccc(NC(=O)c3ccc(C(=O)Nc4ccc5nc(C(C)C)cc(OC)c5c4)cc3)cc12	72
CCc1c(C)c(C#N)c2nc3ccccc3n2c1NCc1ccco1	90
COc1ccc(S(=O)(=O)N(CCCN2CCN(C)CC2)Cc2csc(-c3ccc(CNCc4ccccc4)cc3)n2)cc1.O=C(O)C(F)(F)F	86
O=C(NCC(c1ccc(C(F)(F)F)cc1)N1CCCC1)c1cc(-c2ccncc2)c(-c2cccc(O)c2)o1.O=C(O)C(F)(F)F (stereo not given)	53
CC(C)(C)c1cc(Cn2ccnc2)cc(C(C)(C)C)c1O	3
O=C(C=Cc1ccc(Cl)c(Cl)c1)NCCCCCN1CCC(CCCNS(=O)(=O)c2cccc(C(F)(F)F)c2)CC1	59
Cc1ncccc1C(=O)Nc1cccc(-c2cccc(-c3nc4cccc(C)c4[nH]3)c2)c1	69
Cc1cc(N/N=C/c2cccc([N+](=O)[O-])c2)c2cc(F)ccc2n1	99

Structure (SMILES)	Inhibition [%]
Cc1cc(NCCC(=O)NCCc2ccccc2)nc(NCCc2ccc(F)cc2)n1.O=C(O)C(F)(F)F	7
O=C(/C=C/c1ccc(Cl)c(Cl)c1)NCCCCCN1CCC(NC(=O)Nc2cc(Cl)ccc2Cl)CC1	31
CN1CCC(N2CCN(Cc3ccc(-c4cccc(-c5nc6cc(F)ccc6[nH]5)c4)cc3)CC2)CC1.O=C(O)C(F)(F)F	99
Cl.c1ccc(Oc2ccc(Nc3ccnc(Nc4ccc5cn[nH]c5c4)n3)cc2)cc1	33
O=C(Nc1ccccc1-c1ccccc1)C1CCCN1C(=O)Nc1ccc(Cl)cc1 (stereo not given)	90
CC1(C)NC(N)=NC(=N)N1OCc1cc(Cl)c(Cl)cc1CON1C(=N)N=C(N)NC1(C)C	100
O=C(Nc1ccc(CN2CCOCC2)cc1)c1ccc(-c2cc(Cl)ccc2Cl)o1	13
C=CCN1C(=O)C(C(C)=O)=C(O)C1c1ccccc1 (stereo not given)	97
CCCCCCCN1CCC(CCNc2ccnc3ccc(OC)cc23)CC1	86
COc1cc2c(cc1C(F)(F)F)N(C(=O)Nc1cc(F)c(F)c(-c3cccnc3)c1)CC2	15
Cn1ccnc1-c1nc2ccccn2c1NCC(=O)Nc1ccccc1N1CCCCC1	57
O=C(O)C(F)(F)F.c1ccc(-c2ccc(CNCc3ccc(-c4cccc(-c5nc6ccccc6[nH]5)c4)cc3)s2)nc1	80
Oc1ccc2[nH]c(-c3cccc(F)c3)nc2c1CN1CCC(N2CCCC2)CC1	54
Cc1cccc2nc(-c3ccc(-c4ccc(CNCc5ccc(S(C)(=O)=O)cc5)cc4)cc3)[nH]c12.O=C(O)C(F)(F)F	38
Cc1[nH]n(-c2cccc(Cl)c2)c(=O)c1-c1ccc(Cl)cc1	41
C#CCNCc1ccc(-c2cccc(-c3nc4cccc(C)c4[nH]3)c2)cc1.O=C(O)C(F)(F)F	32
O=c1c2ccc(F)cc2sn1-c1ccc(Cl)cc1	11
COc1cc2nccc(Nc3ccc(Oc4ccccc4)cc3)c2cc1OC.Cl	99
Cn1cccc1CCNCc1ccc(-c2cccc(-c3nc4ccccc4[nH]3)c2)cc1.O=C(O)C(F)(F)F	66
COc1ccc2nccc([C@@H](O)CN3CCC(NCc4cc5cccc(O)c5[nH]4)CC3)c2c1.O=C(O)C(=O)O	35

tested on: HepG2; experiment: GSK_TCMDC: Percent inhibition of human HepG2 cell line. Test compounds present at 10uM.; type: functional

Structure (SMILES)	Inhibition [%]
CCCc1cc(=O)oc2cc(OC)c(C(=O)CC(C)C)c(OC)c12	3
CC(C)NCc1cccc(-c2ccc(NC(=O)c3ccc(F)cc3)cc2)c1.O=C(O)C(F)(F)F	7
Cc1ccc(O)c(-c2cc(C(=O)Nc3ccc(S(=O)(=O)N4CCCCC4)cc3)[nH]n2)c1	31
O=C(Nc1ccc(Br)cc1)N1CCC(n2c(-c3ccccc3)nc3cccnc32)CC1	36
COc1cccc2c1CCN(CCN1CCC(CNC(=O)c3ccc(-c4ccc(C#N)cc4)cc3)CC1)C2	57
Cc1ccc(O)c(Nc2c3c(c(C#N)c4nc5ccccc5n24)CCC3)c1	7
CN1CCC(N(Cc2ccc(-c3ccc(C(F)(F)F)cc3)nc2)C(=O)Cn2c(CCc3cccc(F)c3F)cc(=O)c3ccccc32)CC1.O=C(O)C(O)C(O)C(=O)O	60
CO/C(=C\C=C\c1cc2cc(Cl)c(Cl)cc2[nH]1)C(=O)NCCCN1CCN(c2cccc(OC)c2)CC1	61
CC(=O)N1c2ccccc2C(C)=CC1(C)C	3
Cc1cnccc1/C=C/c1cccc(OCCCN2CCc3ccc(S(C)(=O)=O)cc3CC2)c1	1
O=C(NC1CCCCN(Cc2ccccc2O)C1)c1ccc(Cl)c(Cl)c1.O=C(O)C(F)(F)F (stereo not given)	0
COc1ccc2nccc([C@@H](O)CN3CCC(NC(=O)c4ccc(OC)c(N)c4)CC3)c2c1.CS(=O)(=O)O	9
COc1cc(C(C)C)nc2ccc(NC(=O)c3ccc(C(=O)Nc4ccc5nc(C(C)C)cc(OC)c5c4)cc3)cc12	39
CCc1c(C)c(C#N)c2nc3ccccc3n2c1NCc1ccco1	0
COc1ccc(S(=O)(=O)N(CCCN2CCN(C)CC2)Cc2csc(-c3ccc(CNCc4ccccc4)cc3)n2)cc1.O=C(O)C(F)(F)F	10
O=C(NCC(c1ccc(C(F)(F)F)cc1)N1CCCC1)c1cc(-c2ccncc2)c(-c2cccc(O)c2)o1.O=C(O)C(F)(F)F (stereo not given)	9
CC(C)(C)c1cc(Cn2ccnc2)cc(C(C)(C)C)c1O	4
O=C(C=Cc1ccc(Cl)c(Cl)c1)NCCCCCN1CCC(CCCNS(=O)(=O)c2cccc(C(F)(F)F)c2)CC1	99
Cc1ncccc1C(=O)Nc1cccc(-c2cccc(-c3nc4cccc(C)c4[nH]3)c2)c1	6
Cc1cc(N/N=C/c2cccc([N+](=O)[O-])c2)c2cc(F)ccc2n1	3

Structure (SMILES)	Inhibition [%]
Cc1cc(NCCC(=O)NCCc2ccccc2)nc(NCCc2ccc(F)cc2)n1.O=C(O)C(F)(F)F	0
O=C(/C=C/c1ccc(Cl)c(Cl)c1)NCCCCCN1CCC(NC(=O)Nc2cc(Cl)ccc2Cl)CC1	99
CN1CCC(N2CCN(Cc3ccc(-c4cccc(-c5nc6cc(F)ccc6[nH]5)c4)cc3)CC2)CC1.O=C(O)C(F)(F)F	67
Cl.c1ccc(Oc2ccc(Nc3ccnc(Nc4ccc5cn[nH]c5c4)n3)cc2)cc1	6
O=C(Nc1ccccc1-c1ccccc1)C1CCCN1C(=O)Nc1ccc(Cl)cc1 (stereo not given)	0
CC1(C)NC(N)=NC(=N)N1OCc1cc(Cl)c(Cl)cc1CON1C(=N)N=C(N)NC1(C)C	36
O=C(Nc1ccc(CN2CCOCC2)cc1)c1ccc(-c2cc(Cl)ccc2Cl)o1	5
C=CCN1C(=O)C(C(C)=O)=C(O)C1c1ccccc1 (stereo not given)	41
CCCCCCCN1CCC(CCNc2ccnc3ccc(OC)cc23)CC1	5
COc1cc2c(cc1C(F)(F)F)N(C(=O)Nc1cc(F)c(F)c(-c3cccnc3)c1)CC2	20
Cn1ccnc1-c1nc2ccccn2c1NCC(=O)Nc1ccccc1N1CCCCC1	16
O=C(O)C(F)(F)F.c1ccc(-c2ccc(CNCc3ccc(-c4cccc(-c5nc6ccccc6[nH]5)c4)cc3)s2)nc1	48
Oc1ccc2[nH]c(-c3cccc(F)c3)nc2c1CN1CCC(N2CCCC2)CC1	0
Cc1cccc2nc(-c3ccc(-c4ccc(CNCc5ccc(S(C)(=O)=O)cc5)cc4)cc3)[nH]c12.O=C(O)C(F)(F)F	19
Cc1[nH]n(-c2cccc(Cl)c2)c(=O)c1-c1ccc(Cl)cc1	0
C#CCNCc1ccc(-c2cccc(-c3nc4cccc(C)c4[nH]3)c2)cc1.O=C(O)C(F)(F)F	0
O=c1c2ccc(F)cc2sn1-c1ccc(Cl)cc1	8
COc1cc2nccc(Nc3ccc(Oc4ccccc4)cc3)c2cc1OC.Cl	13
Cn1cccc1CCNCc1ccc(-c2cccc(-c3nc4ccccc4[nH]3)c2)cc1.O=C(O)C(F)(F)F	1
COc1ccc2nccc([C@@H](O)CN3CCC(NCc4cc5cccc(O)c5[nH]4)CC3)c2c1.O=C(O)C(=O)O	0

Source: ChEMBL document CHEMBL1157539, “Thousands of chemical starting points for antimalarial lead identification” (Nature, 2010)
